Bioassay records as filed in PubChem BioAssay.
LmPK inhibitor: qHTS Assay for Inhibitors of Leishmania Mexicana Pyruvate Kinase (LmPK); purified LmPK, Kinase-Glo ATP luminescence, 1 h; Potency, µM (series often up to 57.5 µM), for the others: at the top dose activity change, negative = inhibition, actives largely listed as inhibitors; hit rate 0.37% among 290,000; further: potency means the concentration at half of the fitted maximal effect; on the % scale 0 is the no-effect control and ±100 the full control effect
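Purified LmPK (0.1 nM) converted ADP (0.1 mM) to ATP with PEP (0.5 mM) in imidazole buffer pH 7.2 with KCl and MgCl2, 1 h at room temperature. ATP was read by Kinase-Glo luminescence; data normalized to uninhibited and no-enzyme controls.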
CHX counter: Cycloheximide Counterscreen for Small Molecule Inhibitors of Shiga Toxin | cell reporter, cycloheximide protein synthesis inhibition counterscreen | max response, % | hit rate 12% among 300,000 | AID 2314, 2010; in the data active means max response mostly above about 13%, no sharp cut-off; inactive means mostly below about 14%; further: read at 38.3 µM for the half of the compounds with a filed dose; 0% is about no effect
RE007 growth inh: qHTS Assay for Inhibitors of the HIV-1 protein Vpr | S. pombe RE007 Vpr strain, BacTiter-Glo ATP luminescence, 24 h | AID 651644, 2012 | Potency, µM (highest dose often 92.2 µM), inactives show top-dose activity change, negative = less growth, hits mostly inhibitors | hit rate 0.21% among 360,000; active means well fitted falling curve with a large enough effect; inconclusive means small, poorly fitted or top-dose-only effect; inactive means no such curve, though single readings can be large or run the other way; further: potency means the concentration at half of the fitted maximal effect; on the % scale 0 is the no-effect control and ±100 the full control effect; nearly all actives have a fitted effect of over 50% in size
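Fission yeast RE007 carrying one integrated HIV-1 vpr copy, seeded at OD 0.01 in PMG+AL medium with 23 nL pinned compound. Grown 24 h at 30 degrees; viability read by BacTiter-Glo luminescence after 5 min.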
FBPA Giardia inh: qHTS Assay for Inhibitors of Fructose-1,6-bisphosphate Aldolase from Giardia Lamblia | hit rate 0.71% among 290,000 | purified Giardia FBPA | Potency, µM (series often up to 59.6 µM), for inactives: at the highest dose activity, negative = inhibition, usual class: inhibitors; further: potency means the concentration at half of the fitted maximal effect; on the % scale 0 is the no-effect control and ±100 the full control effect; nearly all actives have a fitted effect of over 55% in size
Target sequence (A8B2U2 whole entry, looked up): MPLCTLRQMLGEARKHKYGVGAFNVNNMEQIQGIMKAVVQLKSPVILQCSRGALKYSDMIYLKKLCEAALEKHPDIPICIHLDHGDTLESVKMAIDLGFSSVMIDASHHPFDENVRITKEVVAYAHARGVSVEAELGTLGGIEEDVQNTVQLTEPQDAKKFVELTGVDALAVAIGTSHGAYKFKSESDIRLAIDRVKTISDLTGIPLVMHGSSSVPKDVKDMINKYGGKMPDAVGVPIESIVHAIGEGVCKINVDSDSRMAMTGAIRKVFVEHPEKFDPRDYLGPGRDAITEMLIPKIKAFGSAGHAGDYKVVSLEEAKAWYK
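Giardia FBPA (40 nM reagent) was preincubated 10 min at RT with compound (up to 57.5 uM final), then substrate plus GAPDH/TPI/NAD/arsenate coupling system with diaphorase/resazurin was added; resorufin fluorescence (525/598 nm) was read after 20 min.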
Shiga toxin inh: A qHTS for Small Molecule Inhibitors of Shiga Toxin | Vero cells, Shiga toxin protein synthesis inhibition reporter | inhibition, % at 38.7 µM | hit rate 9.2% among 290,000; in the data active means inhibition mostly above about 28%, no sharp cut-off; inactive means mostly below about 43%; further: 0% is about no effect
Tb PYK inh: qHTS of Trypanosoma Brucei Inhibitors; pyruvate kinase (Trypanosoma brucei), Q57TT1; TbPYK enzyme, Kinase-Glo Plus ATP luminescence, 45 min; Potency, µM (top dose mostly 76.8 µM), for inactives: at the highest dose activity, negative = inhibition, hits mostly inhibitors; hit rate 0.12% among 410,000; AID 624173, 2012; further: potency means the concentration at half of the fitted maximal effect; on the % scale 0 is the no-effect control and ±100 the full control effect; nearly all actives have a fitted effect of over 50% in size
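Screened from lowest to highest concentration, compounds were pinned into TbPYK/substrate mixtures, and ADP (130 uM final) was added. Plates sat at room temperature for 45 min prior to Kinase-Glo Plus detection by luminescence.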
An asterisk follows results filed as active; [ ] = remark or other dose. The sample as a whole holds a higher share of hits than the screen did. Unless noted, the call rests on the fitted dose curve; in most records, active means well fitted curve in the direction sought with a large enough effect; inconclusive means small, poorly fitted or top-dose-only effect, or another doubt; inactive means no such curve, though single readings can be large; an effect the other way counts as inactive or inconclusive.

For Nc1nnc(N)c2ccccc12 the results were LmPK inhibitor 0%, CHX counter 2, RE007 growth inh 46%, FBPA Giardia inh 1%, Shiga toxin inh -13 and Tb PYK inh -13%.
Screening CCc1ccc(NC(=O)N(Cc2ccco2)C(C)c2cccs2)cc1 (configuration not stated) returned LmPK inhibitor 3%, CHX counter 21*, RE007 growth inh -3%, FBPA Giardia inh -1%, Shiga toxin inh 52* and Tb PYK inh 0%.
CCOc1ccc2c(=O)c(Oc3ccccc3OCC)coc2c1 was read as LmPK inhibitor 3%, CHX counter 10, RE007 growth inh 11%, FBPA Giardia inh 1%, Shiga toxin inh 20 and Tb PYK inh 0%.
`Cc1ccc(C(=O)O/N=C(\N)c2ccccn2)cc1C` gave LmPK inhibitor inconclusive, CHX counter -4, RE007 growth inh -25%, FBPA Giardia inh 2%, Shiga toxin inh -12 and Tb PYK inh inconclusive.
For Oc1ccc(Br)cc1-c1cc(-c2ccco2)[nH]n1 the results were LmPK inhibitor 0%, CHX counter 8, RE007 growth inh inconclusive, FBPA Giardia inh -2%, Shiga toxin inh 42 and Tb PYK inh -11%.
`CCN(CC)S(=O)(=O)c1cc(C(=O)Nc2cc(C)[nH]n2)ccc1Cl` gave LmPK inhibitor -1%, CHX counter 67*, RE007 growth inh -8%, FBPA Giardia inh 12%, Shiga toxin inh 117* and Tb PYK inh 3%.
Screening Cc1ccc(CNC(=O)CSCc2cccc(F)c2)cc1 returned LmPK inhibitor 0%[11.5 µM], CHX counter 46*, RE007 growth inh -4%, FBPA Giardia inh 12%, Shiga toxin inh 65 and Tb PYK inh -1%.
For Cn1c(C(=O)NC2CCCCC2)cc2sccc21 the results were LmPK inhibitor 0%, CHX counter 29*, RE007 growth inh 6%, FBPA Giardia inh -7%, Shiga toxin inh 50 and Tb PYK inh 1%.
Cc1c(C(=O)Nc2ccc3c(c2)OCO3)oc2ccccc12 was read as LmPK inhibitor 0%, CHX counter 43, RE007 growth inh -6%, FBPA Giardia inh -7%, Shiga toxin inh 121* and Tb PYK inh -7%.
Screening CCOC(=O)C1CCN(CC(=O)c2ccc(O)c(C)c2O)CC1 returned LmPK inhibitor 5%, CHX counter -2, RE007 growth inh -9%, FBPA Giardia inh -7%, Shiga toxin inh 0 and Tb PYK inh -3%.
Screening COc1ccc(NC(=O)C2CCN(S(=O)(=O)c3ccc4c(c3)CCCC(=O)N4)CC2)c(OC)c1 returned Tb PYK inh -9%.
Screening Cc1ccc(C2C(=O)N(C3CCCCCC3)CC(=O)N2C(C)C)cc1 (configuration not stated) returned Tb PYK inh -6%.
Screening Cc1ccc(NC(=O)c2cc(C)no2)cc1 returned LmPK inhibitor 0%, CHX counter 59*, RE007 growth inh 0%, FBPA Giardia inh 3%, Shiga toxin inh 80* and Tb PYK inh 4%.
For O=C(/C=C/c1ccccc1)Nc1ccc2c(c1)OCCO2 the results were LmPK inhibitor -25%, CHX counter 25*, RE007 growth inh 35%, FBPA Giardia inh -28%, Shiga toxin inh 30 and Tb PYK inh 0%.
O=C1CC(NNC(=O)c2cccc(F)c2)C(=O)N1 (configuration not stated) was read as LmPK inhibitor 4%, CHX counter 11*, RE007 growth inh 2%, FBPA Giardia inh -7%, Shiga toxin inh 24 and Tb PYK inh -6%.
Screening COCCN(C(=S)Nc1ccc(C)cc1C)C(C)c1ccco1 (configuration not stated) returned LmPK inhibitor 3%, CHX counter 19*, RE007 growth inh 2%, FBPA Giardia inh -11%, Shiga toxin inh 15 and Tb PYK inh -14%.
For Cc1cc(=O)oc2cc(OCCc3ccccc3)ccc12 the results were LmPK inhibitor -1%, CHX counter 42*, RE007 growth inh -3%, FBPA Giardia inh 12%, Shiga toxin inh 83* and Tb PYK inh 2%.
For CCCCC1CCC(C(=O)N2CC(=O)Nc3ccc(Br)cc3C2c2ccc(F)cc2)CC1 (configuration not stated) the results were Tb PYK inh -4%.
For N#C/C(=C\c1cccnc1)c1ccccn1 the results were LmPK inhibitor -2%, CHX counter 11*, RE007 growth inh -16%, FBPA Giardia inh 4%, Shiga toxin inh 25 and Tb PYK inh -9%.
`O=C(Cn1c(SCCOc2ccc(Cl)cc2)nc2ccccc21)N1CCCCC1` gave Tb PYK inh -10%.
Screening CCC(Cc1ccccc1)NC(=O)C1=C(C)C(=O)OC12CCC(C)CC2 (configuration not stated) returned LmPK inhibitor 9%, CHX counter -4, RE007 growth inh 3%, FBPA Giardia inh -4%, Shiga toxin inh -7 and Tb PYK inh -1%.
`O=C(Nc1ccc2ccccc2c1)c1cccc(F)c1` gave LmPK inhibitor 6%, CHX counter 52*, RE007 growth inh inconclusive, FBPA Giardia inh -12%, Shiga toxin inh 90* and Tb PYK inh -15%.
COc1ccccc1N1CCN(c2c3c(nc4nncn24)CCC3)CC1 was read as Tb PYK inh -14%.
Screening CCOC(=O)c1c[nH]n(-c2ccccc2)c1=O returned LmPK inhibitor 1%, CHX counter 20, RE007 growth inh 10%, FBPA Giardia inh -22%, Shiga toxin inh 30* and Tb PYK inh -3%.
For C/C(N)=C(/C#N)C(=O)COC(=O)c1ccncc1 the results were LmPK inhibitor 8%, CHX counter -2, RE007 growth inh 3%, FBPA Giardia inh -8%, Shiga toxin inh -25 and Tb PYK inh -1%.
Screening Cc1cc(C(=O)Nc2sc(C)c(C)c2C#N)no1 returned LmPK inhibitor -1%, CHX counter 41*, RE007 growth inh -17%, FBPA Giardia inh -10%, Shiga toxin inh 59* and Tb PYK inh -1%.
Screening Clc1ccccc1Cn1nc(-c2ccccc2)nc1-c1ccccc1 returned LmPK inhibitor -4%, CHX counter 18*, RE007 growth inh -6%, FBPA Giardia inh 2%, Shiga toxin inh 13 and Tb PYK inh -5%.
Screening O=C(COc1ncnc2cc(Cl)ccc12)c1ccc2c(c1)OCCO2 returned LmPK inhibitor 0%, CHX counter 29*, RE007 growth inh -2%, FBPA Giardia inh 1%, Shiga toxin inh 74* and Tb PYK inh -4%.
Cc1cc(OCC(=O)Nc2ccc(S(=O)(=O)N3CCN(C)CC3)cc2)ccc1Cl was read as LmPK inhibitor 6%, CHX counter -1, RE007 growth inh -5%, FBPA Giardia inh -1%, Shiga toxin inh -3 and Tb PYK inh -3%.
